Laboratory results taken from article PMC5540273 (PLoS ONE, 2017).

Legend:
Settings in all cases: concentration: 1 μM, replicates: in singlicate; n = 1
[1] = tested on: TYK2(JH2domain-pseudokinase)
TYRO3 = tested on: TYRO3
ULK1 = tested on: ULK1
ULK2 = tested on: ULK2
ULK3 = tested on: ULK3
VEGFR2 = tested on: T1, VEGFR2
T1 construct: gene KDR

VPS34 = tested on: T2, VPS34
T2 construct: gene PIK3C3

VRK2 = tested on: VRK2
WEE1 = tested on: WEE1
WEE2 = tested on: WEE2
WNK1 = tested on: WNK1
WNK2 = tested on: WNK2
WNK3 = tested on: WNK3
WNK4 = tested on: WNK4
YANK1 = tested on: T3, YANK1
T3 construct: gene STK32A

YANK2 = tested on: T4, YANK2
T4 construct: gene STK32B

YANK3 = tested on: T5, YANK3
T5 construct: gene STK32C

YES = tested on: T6, YES
T6 construct: gene YES1

YSK1 = tested on: T7, YSK1
T7 construct: gene STK25

YSK4 = tested on: T8, YSK4
T8 construct: gene MAP3K19
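Note: KINOMEscan kinase panel screen.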

Row | Compound | %Inh [1] [%] | %Inh (TYRO3) [%] | %Inh (ULK1) [%] | %Inh (ULK2) [%] | %Inh (ULK3) [%] | %Inh (VEGFR2) [%] | %Inh (VPS34) [%] | %Inh (VRK2) [%] | %Inh (WEE1) [%] | %Inh (WEE2) [%] | %Inh (WNK1) [%] | %Inh (WNK2) [%] | %Inh (WNK3) [%] | %Inh (WNK4) [%] | %Inh (YANK1) [%] | %Inh (YANK2) [%] | %Inh (YANK3) [%] | %Inh (YES) [%] | %Inh (YSK1) [%] | %Inh (YSK4) [%]
1 | Nc1ncnc2c1nc(-c1ccccc1)n2-c1ccccc1 [SKF-97293] | 54 | 9 | 51 | 35 | 50 | 23 | 44 | 36 | 4 | 0 | 47 | 5 | 48 | 28 | 3 | 21 | 0 | 0 | 4 | 54
2 | Oc1cc(Nc2ccnc3cc(I)ccc23)ccc1F [GW552771] | 25 | 54 | 9 | 0 | 29 | 31 | 0 | 36 | 0 | 0 | 1 | 4 | 34 | 35 | 10 | 22 | 31 | 26 | 0 | 79
3 | COc1ccc(Nc2nccc(NCCNC(=O)c3cc4ccccc4s3)n2)cc1 [GSK1379896] | 0 | 11 | 14 | 0 | 0 | 0 | 18 | 17 | 14 | 0 | 6 | 55 | 10 | 29 | 12 | 0 | 0 | 5 | 0 | 0
4 | O=C(Nc1ccccc1F)NC1CCN(c2ccnc(Nc3ccc(F)cc3)n2)CC1 [GSK1379800] | 43 | 0 | 0 | 0 | 6 | 0 | 0 | 4 | 21 | 0 | 9 | 6 | 37 | 34 | 0 | 0 | 1 | 4 | 0 | 14
5 | CN(C)Cc1ccc(-c2ccc3c(Nc4ccc(Oc5ccccn5)cc4)ccnc3c2)o1 [GW567148] | 18 | 38 | 19 | 0 | 5 | 17 | 0 | 4 | 0 | 2 | 17 | 14 | 46 | 19 | 0 | 0 | 20 | 64 | 0 | 30
6 | COc1ccc(Nc2nccc(N3CCC(NC(=O)Nc4cccc(OC)c4)C3)n2)cc1 (stereo not shown) [GSK1379742] | 5 | 0 | 0 | 0 | 17 | 17 | 16 | 0 | 52 | 13 | 0 | 18 | 19 | 0 | 10 | 0 | 0 | 0 | 0 | 23
7 | COc1cccc(C2=C(Nc3ccc(Cl)c(C(=O)O)c3)C(=O)NC2=O)c1 [SB-390769] | 100 | 0 | 100 | 100 | 100 | 0 | 0 | 31 | 14 | 0 | 100 | 8 | 100 | 43 | 100 | 7 | 0 | 8 | 0 | 100
8 | O=C(O)C(F)(F)F.O=C(O)C(F)(F)F.O=c1[nH]ccc2nc(N[C@@H]3CCCNC3)nc(Nc3ccc(S(=O)(=O)N4CCOCC4)cc3)c12 [GSK2177277] | 93.2 | 15 | 100 | 88 | 99.9 | 74 | 91.5 | 77 | 66 | 13 | 0 | 29 | 13 | 0 | 96.6 | 89 | 74 | 75 | 94.2 | 99.7
9 | CC(C)(C)c1ccc2nccc(Nc3cccc(O)c3)c2c1 [GW856795] | 32 | 0 | 0 | 19 | 0 | 50 | 52 | 100 | 0 | 13 | 0 | 0 | 40 | 0 | 0 | 0 | 0 | 5 | 0 | 0
10 | COC(=O)Nc1nc2cc(Oc3ccc(NC(=O)Nc4cc(C(F)(F)F)ccc4F)cn3)ccc2[nH]1.Cl.Cl [GW681170] | 12 | 0 | 0 | 0 | 13 | 55 | 8 | 22 | 7 | 0 | 6 | 8 | 22 | 39 | 9 | 16 | 0 | 24 | 0 | 87
11 | CCc1ccc(-c2ccc3c(c2)-c2c(cnn2C)S(=O)(=O)N3C)cc1 | 0 | 5 | 0 | 0 | 0 | 14 | 45 | 7 | 0 | 0 | 0 | 5 | 0 | 0 | 1 | 0 | 0 | 0 | 7 | 7
12 | COc1cccc(C(=O)Nc2cccc(Oc3ccc4nc(NC(=O)C5CC5)cn4n3)c2)c1 | 0 | 47 | 0 | 0 | 11 | 99.9 | 22 | 0 | 0 | 20 | 0 | 0 | 0 | 0 | 0 | 0 | 0 | 92.7 | 0 | 100
13 | COCCOCCOc1cc2ncc3c4ccc(C#N)cc4[nH]c3c2cc1OC | 41 | 8 | 79 | 99.4 | 65 | 0 | 0 | 9 | 3 | 15 | 0 | 0 | 0 | 0 | 0 | 0 | 0 | 13 | 0 | 93.7
14 | COc1ccc(-c2coc3ccc(-c4nnc(SCc5ccc(OC)c(C(F)(F)F)c5)o4)cc23)cc1 | 1 | 16 | 0 | 6 | 16 | 17 | 11 | 0 | 0 | 0 | 0 | 31 | 0 | 4 | 10 | 0 | 0 | 12 | 0 | 20
15 | C[C@@H]1CC[C@@H](C(=O)Nc2ccccc2)CN1c1cc(-c2ccc3c(N)n[nH]c3c2)nc(N)n1 [GSK2286062] | 2 | 0 | 8 | 0 | 4 | 0 | 0 | 1 | 0 | 0 | 0 | 0 | 33 | 0 | 15 | 0 | 17 | 0 | 21 | 29
16 | Cl.NC(=O)c1cccc(Nc2nccc(Nc3ccc(Oc4c(Cl)cccc4Cl)c(Cl)c3)n2)c1 [GW659009] | 0 | 0 | 35 | 0 | 4 | 0 | 0 | 2 | 0 | 0 | 3 | 0 | 12 | 0 | 4 | 0 | 5 | 39 | 0 | 3
17 | Nc1ncc(-c2ccc3nccc(-c4ccncc4)c3c2)cc1S(=O)(=O)N1CCOCC1 [GSK1627798] | 21 | 0 | 0 | 0 | 6 | 0 | 93.3 | 0 | 0 | 3 | 0 | 0 | 4 | 9 | 4 | 0 | 22 | 0 | 0 | 88
18 | COc1cc(Nc2nccc(-c3c(-c4cccc(NC(=O)c5c(F)cccc5F)c4)nn4ncccc34)n2)cc(OC)c1OC [GSK327238] | 0 | 100 | 14 | 0 | 30 | 96.1 | 11 | 11 | 10 | 5 | 1 | 0 | 0 | 0 | 50 | 89 | 56 | 100 | 56 | 7
19 | CN1CCN(CCCNc2nccc(-c3c(-c4ccc(F)cc4)nn4cc(C(F)(F)F)ccc34)n2)CC1 [GW621581] | 12 | 0 | 20 | 0 | 8 | 0 | 8 | 0 | 0 | 0 | 3 | 13 | 0 | 0 | 0 | 8 | 0 | 1 | 0 | 9
20 | O=C(Nc1cccc(-c2nn3ccccc3c2-c2ccnc(Nc3cccc(C(F)(F)F)c3)n2)c1)c1c(F)cccc1F [GSK292658] | 0 | 67 | 31 | 9 | 5 | 8 | 0 | 0 | 0 | 0 | 5 | 15 | 0 | 27 | 12 | 7 | 23 | 95.2 | 0 | 0
